{"source": "PubChem BioAssay (NCATS)", "note": "Results filed as inconclusive are left out. Activity calls are given as the source filed them. Calls follow the shape of the dose curve; as a rule, active = well fitted inhibition curve with a large enough effect; inconclusive = small, poorly fitted or top-dose-only effect; inactive = flat fitted curve, though single readings scatter. % is scaled to controls: 0 for no effect and ±100 for the full control effect; potency is read from the fitted curve at half-maximal effect."}
{"system": "KB-3-1", "assay": "Cytotoxic Profiling of Annotated Libraries Using Quantitative High-Throughput Screening (AID 1296008); also: nearly all actives have a fitted effect of over 60% in size", "conditions": "Five cell lines viability, CellTiter-Glo ATP luminescence, 48-72 h; max response: hits give low values", "description": "Cell-based phenotypic screening is a commonly used approach to discover biological pathways, novel drug targets, chemical probes and high-quality hit-to-lead molecules. Many hits identified from high-throughput screening campaign are ruled out through a series of follow-up potency, selectivity/specificity, and cytotoxicity assays. Prioritization of molecules with little or no cytotoxicity for a more in-depth downstream evaluation influence the future direction of projects, so cytotoxicity profiling of the screening libraries at early stage is essential for increasing the likelihood of candidate success. […] For the annotated library, we also examined the primary targets and mechanistic pathways regularly associated with cell death. To our knowledge, this is the first study to use high-throughput screening to profile large libraries for cytotoxicity assessment in both normal and cancer cell lines. In summary, the results generated here constitutes a valuable resource for the scientific community and provides insight on identifying cytotoxic compounds with particular mechanisms of action, and prioritizing compounds with suitable cytotoxicity profile for further evaluation.\nA pintool (Kalypsys) was used to transfer 23 nL of compound solution to the 1536-well assay plates. After 48 or 72 hr incubation at 37 degree Celsius, 5% CO2 and 95% humidity, 2.5 uL of CellTiter-Glo (Promega) was dispensed into each well using a dispenser (Aspect Automation, St. Paul, MN) with solenoid valves (Lee Valves, Westbrook CT). Plates were left at room temperature for 10 min before imaging the ATP-coupled luminescence using a ViewLux microplate imager (PerkinElmer, Waltham, MA)."}
{"compound": "Cc1cccc(N(C)C(=S)Oc2ccc3c(c2)CCC3)c1", "max response": "-1.52% (inactive)"}
{"compound": "OCc1c[nH]c2ccccc12", "max response": "-7.74% (inactive)"}
{"compound": "CSc1ccc(/C=C2/C(C)=C(CC(=O)O)c3cc(F)ccc32)cc1", "max response": "-18.2% (inactive)"}
{"compound": "O=C(O)c1ccccc1Nc1cc(Cl)ccc1C(=O)O", "max response": "-6.82% (inactive)"}
{"compound": "O=C(Nc1ccc(S(=O)(=O)N2CCOCC2)cc1)c1cc(Cl)ccc1NS(=O)(=O)c1ccc(Cl)s1", "max response": "-23.1% (inactive)"}
{"compound": "CC(=O)OCC(=O)[C@@]1(O)[C@H](OC(C)=O)C[C@H]2[C@@H]3CCC4=CC(=O)C=C[C@]4(C)[C@@]3(F)[C@@H](O)C[C@@]21C", "max response": "1.08% (inactive)"}
{"compound": "CC(C)(c1ccc(O)cc1)c1ccc(O)cc1", "max response": "-17.4% (inactive)"}
{"compound": "CCOC(=O)c1ccc(NC(=O)CN2CCCCC2)cc1", "outcome": "inactive"}
{"compound": "CCOC(=O)OCC/C(SC(=O)OCC)=C(\\C)N(C=O)Cc1cnc(C)nc1N", "max response": "-13.2% (inactive)"}
{"compound": "CCC(=O)O[C@H]1[C@H](O[C@@H]2[C@@H](C)[C@H](O[C@H]3C[C@@](C)(OC)[C@@H](O)[C@H](C)O3)[C@@H](C)C(=O)O[C@H](CC)[C@@](C)(O)[C@H](O)[C@@H](C)C(=O)[C@H](C)C[C@@]2(C)O)O[C@H](C)C[C@@H]1N(C)C", "max response": "2.69% (inactive)"}
{"compound": "COc1cc(C(=O)OC(COCCC(C)C)CN2CCOCC2)cc(OC)c1OC", "note": "(stereo not given)", "outcome": "inactive"}
{"compound": "CN1CCCN(C(c2ccccc2)c2ccc(Cl)cc2)CC1", "note": "(stereo not given)", "max response": "0.505% (inactive)"}
{"compound": "Cc1cc(C(C)(C)C)c(O)c(C(C)(C)C)c1", "max response": "-9.85% (inactive)"}
{"compound": "CC(C)=CCC/C(C)=C/CC/C(C)=C/CCC(=O)OC/C=C(\\C)CCC=C(C)C", "max response": "-12.9% (inactive)"}
{"compound": "CC(C)(C)c1nnc(NS(=O)(=O)c2ccccc2)s1", "max response": "3.82% (inactive)"}
{"compound": "CC(=O)N(CC(O)CO)c1c(I)c(C(=O)NCCO)c(I)c(C(=O)NCC(O)CO)c1I", "note": "(stereo not given)", "max response": "-13% (inactive)"}
{"compound": "CCO[C@H](Cc1ccc(OCCc2ccc(OS(C)(=O)=O)cc2)cc1)C(=O)O", "max response": "-10.5% (inactive)"}
{"compound": "NC(=O)COCCN1CCN(C(c2ccccc2)c2ccc(Cl)cc2)CC1", "note": "(stereo not given)", "max response": "-17.1% (inactive)"}
{"compound": "N=C(N)c1ccc(OCCCOc2ccc(C(=N)N)cc2)cc1", "max response": "-29% (inactive)"}
{"compound": "CO[C@@]1(NC(=O)CSC[C@@H](N)C(=O)O)C(=O)N2C(C(=O)O)=C(CSc3nnnn3C)CS[C@@H]21", "max response": "-3.72% (inactive)"}
{"compound": "CCOC(=O)c1ccc(OCCN2C[C@H](O)[C@@H](O)[C@H](O)[C@H]2CO)cc1", "outcome": "inactive"}
{"compound": "CCOc1ccc(NS(=O)(=O)c2ccc(N)cc2)nn1", "max response": "-7.66% (inactive)"}
{"compound": "NCC(=O)O", "max response": "-10.5% (inactive)"}
{"compound": "C[N+]1(CC2COC(c3ccccc3)(c3ccccc3)O2)CCCCC1", "note": "(stereo not given)", "max response": "-21.8% (inactive)"}
{"compound": "CC(=O)OCC[N+](C)(C)C", "max response": "2.39% (inactive)"}
{"compound": "O=C(COCCOCCOCC(=O)Nc1c(I)cc(I)c(C(=O)O)c1I)Nc1c(I)cc(I)c(C(=O)O)c1I", "max response": "-17% (inactive)"}
{"compound": "CCOC(=O)NNc1ccc(N(CC)CC(C)O)nn1", "note": "(stereo not given)", "max response": "-6.42% (inactive)"}
{"compound": "c1ccc2occc2c1", "max response": "-9.71% (inactive)"}
{"compound": "CC(=O)[C@@]1(O)CC[C@H]2[C@@H]3C[C@H](C)C4=CC(=O)CC[C@]4(C)[C@H]3CC[C@@]21C", "max response": "-7.02% (inactive)"}
{"compound": "Cc1cc(O)c2c(O)c3c(O)cccc3cc2c1", "max response": "-20.5% (inactive)"}
{"compound": "N[C@@H](Cc1cc(I)c(O)c(I)c1)C(=O)O", "max response": "-0.833% (inactive)"}
{"compound": "CC(=O)Oc1ccc(C2(c3ccc(OC(C)=O)cc3)Oc3ccccc3NC2=O)cc1", "Potency": "18.4 µM (active)"}
{"compound": "CN1C(=O)c2ccccc2C1=O", "max response": "-21% (inactive)"}
{"compound": "COc1cc(C=O)ccc1O", "max response": "-6.73% (inactive)"}
{"compound": "Cc1ccc(/C=N/n2c(-c3ccccc3)csc2=S)cc1", "max response": "-9.01% (inactive)"}
{"compound": "CCN1C(=O)c2ccccc2C1Nc1ccc(OCCN2CCCCC2)cc1", "note": "(stereo not given)", "outcome": "inactive"}
{"compound": "CC(=O)Nc1c(I)c(NC(C)=O)c(I)c(C(=O)O)c1I", "max response": "-3.56% (inactive)"}
{"compound": "Cn1cc(S(C)=O)c(=O)c2ccc(F)cc21", "note": "(stereo not given)", "max response": "2.67% (inactive)"}
{"compound": "OCCCc1ccccc1", "max response": "-4.85% (inactive)"}
{"compound": "Cc1ccccc1C(=O)N1CC/C(=N\\OS(=O)(=O)O)c2ccc(Cl)cc21", "max response": "9.71% (inactive)"}
